Screens deposited in PubChem by National Center for Advancing Translational Sciences (NCATS).
A selection: hits, their analogues and other compounds. The true share with any hit is near 7%.
Integrin act MD: qHTS for Activators of Integrin-Mediated Alleviation for Muscular Dystrophy | alpha7betagal myoblasts, beta-gal FDG fluorescence, 48 h | Potency, µM (top dose mostly 38.3 µM), for inactives: at the highest dose activation, usual class: activators | 0.064% of 350,000 active | AID 624291, 2012;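 further: potency means the concentration at half of the fitted maximal effect; 100% = response of the positive control SU9516; nearly all actives have a fitted effect of over 60% in size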
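Alpha7betagal+/- myoblasts (passage 13) were plated 16-24 hr, then exposed to compounds (1:260 dilution of DMSO stock) for 48 hours at 37C. After MPER lysis, β-galactosidase reporter activity was read as FDG fluorescence (ex 480/em 540) after 30 minutes.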
ATXN2 expr inh: Primary qHTS for Inhibitors of ATXN expression | HEK-293 ATXN2-luciferase reporter, luminescence, 24 h | Potency, µM (doses to about 57 µM), without a hit: top-dose activity change, negative = inhibition, hits mostly inhibitors | 0.72% of 360,000 active | AID 1745845, 2022; further: potency means the concentration at half of the fitted maximal effect; on the % scale 0 is the no-effect control and ±100 the full control effect; nearly all actives have a fitted effect of over 55% in size
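ATXN2-luciferase reporter cells (luciferase flanked by upstream and downstream ATXN2 gene portions) were treated 24 h at 37 °C with compounds at up to 57 uM. SteadyGlo luminescence gave expression; GF-AFC fluorescence gave viability.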
S2 tox: Viability Counterscreen for Primary qHTS for Inhibitors of ATXN expression; S2 cells (HEK-293 line with an ATXN2-luciferase reporter) viability, CellTiter-Fluor protease fluorescence, 24 h; Potency, µM (top dose mostly 56.7 µM), hits mostly cytotoxic; 0.49% of 400,000 active; AID 651635, 2014; further: potency means the concentration at half of the fitted maximal effect; nearly all actives have a fitted effect of over 40% in size
DRD3 agonist: qHTS of D3 Dopamine Receptor Agonist: qHTS; D3R DiscoveRx beta-arrestin cells, luminescence, 90 min; max activation, %; AID 652048, 2013; D(3) dopamine receptor (Homo sapiens), P35462; 0.58% of 410,000 active; in the data active means max activation above about 30%; further: 0% is about no effect
Target sequence (P35462 whole entry, looked up): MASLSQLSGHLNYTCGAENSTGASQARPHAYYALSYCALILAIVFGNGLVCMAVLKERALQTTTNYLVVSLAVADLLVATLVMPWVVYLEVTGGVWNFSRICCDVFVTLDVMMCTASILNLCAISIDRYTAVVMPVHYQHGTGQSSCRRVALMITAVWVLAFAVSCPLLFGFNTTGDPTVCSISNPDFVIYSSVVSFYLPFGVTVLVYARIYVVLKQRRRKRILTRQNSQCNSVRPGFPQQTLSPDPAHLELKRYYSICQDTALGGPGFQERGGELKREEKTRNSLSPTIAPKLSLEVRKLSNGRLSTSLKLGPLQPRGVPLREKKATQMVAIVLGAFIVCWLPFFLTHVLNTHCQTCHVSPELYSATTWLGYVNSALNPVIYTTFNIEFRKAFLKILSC
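Agonist-mode cell screen: cells plated at 1500/well and incubated overnight at 37 °C, then exposed to library compounds for 90 min at 37 °C. Detection reagent was added for 30–60 min at room temperature, and luminescence was read.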
IL1B secr inh: qHTS for Inhibitors of Inflammasome Signaling: IL-1-beta AlphaLISA Primary Screen; THP-1 LPS/ATP IL-1B secretion, AlphaLISA, 16 h; stronger effect = lower value; activity change, % at 57.5 µM; 4.7% of 360,000 active; AID 743279, 2014; in the data active means activity change below about -50%; inconclusive means mostly about -30% to -49%; further: on the % scale 0 is the no-effect control and ±100 the full control effect
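THP-1 cells pretreated 1 hr with compounds (up to 57.5 uM final), then stimulated with LPS (250 ng/mL final) plus ATP (1.25 mM final); secreted IL-1B measured by AlphaLISA after 16 hr, decreased signal indicating inhibition.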
DRD3 antagonist: qHTS of D3 Dopamine Receptor Antagonist: qHTS. AID 652054, 2013. D3R cells, DiscoveRx beta-arrestin luminescence, antagonist mode; stronger effect = lower value. 2.5% of 360,000 active. D(3) dopamine receptor (Homo sapiens), P35462. max response, negative = inhibition, %; in the data active means max response below about -50%; inconclusive means no clear call, values can overlap the other calls; further: on the % scale 0 is the no-effect control and ±100 the full control effect
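Cells plated overnight at 1500 cells/well, then exposed to library compounds with dopamine controls for 90 minutes at 37 degrees C. DiscoveRx reagent added for 30–60 minutes at room temperature; luminescence read, quantitative HTS format.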
An asterisk follows results filed as active; i = inactive; ? = inconclusive; / = not tested or not shown; [ ] = dose if it differs, or a comment. Unless noted, the call rests on the fitted dose curve; in most records, active means well fitted curve in the direction sought with a large enough effect; inconclusive means small, poorly fitted or top-dose-only effect, or another doubt; inactive means no such curve, though single readings can be large; an effect the other way counts as inactive or inconclusive.

SMILES	Integrin act MD	ATXN2 expr inh	S2 tox	DRD3 agonist	IL1B secr inh	DRD3 antagonist
COc1cc2ccccc2cc1C(=O)N(CCN(C)C)c1nc2c(OC)ccc(OC)c2s1	-18.9%	?	?	-16.1	-53.5*	4.5
O=C(CCC(=O)c1ccc(F)cc1)NCC1(N2CCCCC2)CCCCC1	-16.9%	-31.8%	i	-11.5	-3.0	-88.5*
N#C/C(=N/Nc1ccc([N+](=O)[O-])cc1)C(=N)N1CCCCC1	3.1%	88.6%[11.3 µM]	i	-12.0	-20.2	-54.2*
Cc1c(C(=O)Nc2nccs2)sc2nc(-c3cccs3)cc(C(F)(F)F)c12	-18.8%[7.66 µM]	25.1µM*	?	5.4	67.5	-27.4
Cc1noc(/C=C/c2nn(C)cc2Cl)c1[N+](=O)[O-]	-18.6%	/	i	-5.0	-78.3*	0.4
Nc1nc(Cl)cc(-c2ccccc2)n1	-24.3%	-29.6%	i	-2.6	-50.1*	-7.4
O=C(NCc1cccnc1)C1CCN(Cc2cc3ccccc3n2Cc2ccccc2)CC1	/	-9.1%	i	-15.1	/	/
Cc1ccc(CNC(=O)CS(=O)(=O)c2cccc3nsnc23)cc1	/	?	i	-5.9	/	/
NC(=O)[C@@H]1CC2(CC(c3cccc(NC(=O)COc4ccc(Cl)cc4)c3)=NO2)CN1C(=O)COc1ccc(Cl)cc1 (some centres undefined)	-41.1%	?	?	-12.9	-54.8*	-9.0
NNC(=O)CNC(c1ccccc1)c1cc(Br)ccc1N (centres undefined)	-2.9%	-9.5%	i	-1.3	-72.2*	-16.1
Nc1c(Cl)cnn(-c2ccccc2)c1=O	32.3%	-16.5%	i	0.6	51.2	2.7
CCNc1nc(Cl)nc(NC2CCCCC2)n1	-28.8%	37.4%	i	-4.1	11.2	3.3
O=C1/C(=C/c2ccccc2)CCCc2ccccc21	-18.8%	2.8%	i	-2.7	-19.3	-10.7
CC(=O)c1ccc(NC(=O)CN2CCC(C(=O)c3ccc(F)cc3)CC2)cc1	-16.8%	0.3%	i	-15.8	2.7	?
COc1ccc(-n2cnc(N)c2C(=O)c2cccc([N+](=O)[O-])c2)cc1	0.0%	-4.7%	i	-1.4	-3.0	-10.2
C#CCOCCOCCOCCNc1nc(N2CCN(C(=O)CCCCCCCCCCNC(=O)Cn3cc(CCCCCN)nn3)CC2)nc(N2CCN(C(=O)CCCCCCCCCCNC(=O)[C@@H](CCSC)n3cc(CCO)nn3)CC2)n1	-8.5%	?	?	-33.3	-59.6*	0.2
Cc1ccc(-c2csc3ncnc(N4CCN(c5ccccc5O)CC4)c23)cc1	?	9.7%	i	10.6	-61.3*	43.2
COc1ccccc1Nc1ncnc2c1nc1n2CCCCC1	/	11.1%	i	-8.2	/	/
O=C(COc1ccccc1F)OCc1cc(=O)n2nc(C3CC3)sc2n1	/	-1.1%	i	1.1	/	/
CC(=O)c1cc(C#N)c(Oc2ccccc2)nc1C	4.1%	3.3%	i	-6.4	31.3	0.0
CCOc1ccc(/C=C/C(=O)NC2CCCCC2)cc1	-11.2%	22.4%	i	1.2	-5.9	-23.6
CCCC(CNC(C)=O)(C1=CCCCC1)c1ccccc1 (centres undefined)	4.3%	/	i	-1.9	19.2	3.9
Cc1ccc(C(=O)NCCN2C3=NC[C@H](C(C)C)N3C[C@H]2Cc2ccc(O)cc2)cc1Br	-30.1%	?	?	-44.0	-24.3	0.0
CCc1nc2c(OCc3ccc(S(C)(=O)=O)cc3)cccn2c1N(C)C(=O)c1ccccc1F	/	9.2%	i	-2.7	-2.7	0.0
COc1ccc(OC)c2c1CCC2=O	9.6%	-4.9%	i	3.1	-5.1	-52.0*
SMILES	Integrin act MD	ATXN2 expr inh	S2 tox	DRD3 agonist	IL1B secr inh	DRD3 antagonist
COc1ccc(OCC(CO)N2CCN(c3ccccc3)CC2)cc1 (centres undefined)	6.6%	-8.8%	i	36.7*	-3.7	?
O=C(Nc1cccc(F)c1)c1ccc(-n2cncn2)c2ccoc12	/	10.3%	?	6.9	-29.3	19.8
Cc1nc2ccccc2c(=O)n1/N=C/c1cn[nH]c1-c1ccccc1	?	?	i	4.4	-13.7	47.7
CCOC(=O)C1(C)CCCN1C(=O)c1snnc1C (centres undefined)	/	2.6%	i	-5.1	17.6	-51.1*
C=CC[C@H](CC(=O)N(CCO)Cc1ccccc1)C(=O)NC[C@H](OC(=O)[C@@H](CC=C)Cc1ccc(F)cc1)c1ccccc1	-41.4%	?	25.1µM*	-6.9	-72.2*	32.3
Cc1ccc(C(C(=O)NCc2ccco2)N(C(=O)CNC(=O)c2cccs2)c2c(C)cccc2C)cc1 (centres undefined)	0.3%	-18.3%	i	-8.9	-22.5	-4.6
Fc1ccc(N=C2NN=C(c3cc(F)ccc3F)CS2)cc1	-32.6%	-13.0%	i	-14.8	-95.6*	-11.4
Cc1c(CCC(=O)N2CCC(C(=O)O)(c3ccccc3)CC2)c(=O)oc2cc3oc4c(c3cc12)CCCC4	6.5%	?	i	-4.3	15.1	-25.5
CC(C)(C)N(Cc1cc2ccccc2[nH]c1=O)C(=O)c1cccc([N+](=O)[O-])c1	?	-8.4%	i	46.9*	-12.8	-17.3
CC(C)Oc1ccc(S(=O)(=O)N2CCOCC2)cc1NC(=O)CC1CC2CCC1C2 (centres undefined)	-20.0%	/	i	-2.1	-7.4	14.7
O=C(CN1CCC(n2nnc3cc(F)ccc32)CC1)Nc1ccccc1N1CCOCC1	-26.1%	-1.1%	i	-5.0	-19.0	-54.8*
CC(=O)c1ccc2c(c1)N(CCCN1CCN(CCO)CC1)c1ccccc1S2	/	/	/	-17.9	/	/
COc1ccc(Nc2nc(NCCN3CCOCC3)nc(Nc3ccc(OC)cc3)n2)cc1	-17.1%	23.1%	i	2.8	-90.9*	8.3
COc1ccc(-c2nn(-c3ccccc3)cc2C=O)cc1[N+](=O)[O-]	1.2%	-13.9%	i	-7.3	-83.5*	15.5
COc1ccccc1N1CCN(C(=O)c2sc3nc(C)nc(N4CCN(c5ccccn5)CC4)c3c2C)CC1	?	?	i	4.6	-73.0*	20.0
CN(C)CC(CCC(CN(C)C)C(=O)c1ccccc1)C(=O)c1ccccc1 (centres undefined)	-16.6%	7.52µM*	7.52µM*	-42.6	-99.7*	-80.3*
Cc1ccc(S(=O)(=O)N(C)c2ccc(OC(=O)c3cccs3)cc2)cc1	4.5%	-1.0%	i	-8.8	-13.9	0.2
CCCCn1cnc2c(Sc3c([N+](=O)[O-])ncn3C)nc(N)nc21	-44.0%	6.6%	i	-5.5	-94.7*	-14.2
